TDP1 inh – TDP1 (human) enzyme inhibition. Potency, µM (titrated, usually from 130 µM), for the others: at the highest dose activity change, negative = inhibition, actives largely listed as inhibitors. AID 485290. 350,000 tested, 0.28% active. recombinant TDP1, AlphaScreen DNA substrate cleavage. Q9NUW8; also: nearly all actives have a fitted effect of over 40% in size
Target sequence (Q9NUW8 whole entry, looked up): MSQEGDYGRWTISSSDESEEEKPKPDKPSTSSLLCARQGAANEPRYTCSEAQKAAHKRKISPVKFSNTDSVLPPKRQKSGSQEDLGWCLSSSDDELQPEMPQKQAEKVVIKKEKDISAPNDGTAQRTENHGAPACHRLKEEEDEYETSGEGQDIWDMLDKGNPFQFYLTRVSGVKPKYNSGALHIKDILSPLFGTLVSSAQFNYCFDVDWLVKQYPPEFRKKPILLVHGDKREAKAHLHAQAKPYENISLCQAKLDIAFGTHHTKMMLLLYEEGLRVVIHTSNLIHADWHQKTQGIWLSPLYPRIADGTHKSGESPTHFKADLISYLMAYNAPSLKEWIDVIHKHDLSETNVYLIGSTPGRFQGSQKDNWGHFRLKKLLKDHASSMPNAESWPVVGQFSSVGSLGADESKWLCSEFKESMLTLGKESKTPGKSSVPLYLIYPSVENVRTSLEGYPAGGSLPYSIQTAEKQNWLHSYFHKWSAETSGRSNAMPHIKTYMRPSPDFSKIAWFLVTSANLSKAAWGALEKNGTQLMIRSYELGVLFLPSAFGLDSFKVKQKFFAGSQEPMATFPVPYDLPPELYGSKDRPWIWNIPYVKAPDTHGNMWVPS
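Tdp1 1 nM final; 15 min RT w/ cpd; substrate 15 nM, 5 min; beads 10 ug/ml, 10 min; AlphaScreen read. Neg ctrl: no enzyme.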
DT40 TDP1 no CPT – qHTS for Inhibitors of human tyrosyl-DNA phosphodiesterase 1 (TDP1): qHTS in cells in absence of CPT | AID 686978, 2013 | DT40 Tdp1-/- hTDP1 cells, no CPT, ATP luminescence, 48 h | Potency, µM (highest dose often 46.2 µM), for the others: top-dose activity change, negative = growth inhibition, most hits filed as inhibitors | 420,000 tested, 15% active; also: nearly all actives have a fitted effect of over 55% in size
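Readout: luminescence from CellTiter-Glo after 30 min in the dark at RT. Cells: DT40 Tdp1-/- with stable hTDP1, 400/well. Exposure: compounds alone, ≥48 hr, 37 °C.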
DT40 TDP1 CPT – growth inhibition of DT40 Tdp1-/-;hTDP1 cells with camptothecin (screen for TDP1 inhibitors); chicken DT40 Tdp1-/-;hTDP1 cells + 20 nM CPT, ATP luminescence, 48 h; Potency, µM (titrated, usually from 46.2 µM), for the others: at the top dose activity change, negative = growth inhibition, most hits filed as inhibitors; 420,000 tested, 12% active; AID 686979; also: nearly all actives have a fitted effect of over 55% in size
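Chicken DT40 Tdp1-/- cells complemented with human TDP1, 400 cells/well, exposed to compounds plus 20 nM camptothecin for at least 48 h at 37 C; viability read as ATP content by CellTiter-Glo luminescence.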
Gal4-VP16 FLuc – Gal4-VP16 reporter inhibition counter-screen; AID 2546; 310,000 tested, 3.5% active; Drosophila S2 Gal4-VP16 UAS-luciferase, luminescence, 20 h; Potency, µM (titrated, usually from 53.6 µM), inactives show at the top dose activity, negative = inhibition, actives largely listed as inhibitors;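 also: Gal4-VP16 expression switched on by copper sulfate through the metallothionein promoter; nearly all actives have a fitted effect of over 50% in size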
RORgamma inh – ROR gamma (mouse) transcription inhibition. P51450. Drosophila S2 Gal4-RORgamma UAS-luciferase reporter, 20 h. Potency, µM (titrated, usually from 53.6 µM), for inactives: at the top dose activity change, negative = inhibition, hits mostly inhibitors. 310,000 tested, 5.4% active. AID 2551; also: nearly all actives have a fitted effect of over 60% in size
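Luminescence from a UAS-regulated Photinus luciferase reporter in stably transfected Drosophila Schneider cells is measured; decreased signal marks ROR gamma inhibition. Fusion expression is induced by 700 uM copper sulfate for 20 hr.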
Active calls of the source: *; [ ] = another dose, or the depositor's remark. This is a sample that favours compounds with a hit; in the whole collection about 19% have one here. Calls follow the shape of the dose curve; as a rule, active = well fitted curve in the direction sought with a large enough effect; inconclusive = small, poorly fitted or top-dose-only effect, or another doubt; inactive = no such curve, though single readings can be large; an effect the other way counts as inactive or inconclusive. % is scaled to controls: 0 for no effect and ±100 for the full control effect; potency is read from the fitted curve at half-maximal effect.

What do the screens show for `CC(NC(=O)CCCCCCN1C(=O)c2ccccc2C1=O)c1ccc2c(c1)CCCC2` (stereo not given)?
TDP1 inh: 0%; DT40 TDP1 no CPT: inconclusive; DT40 TDP1 CPT: 23µM*; Gal4-VP16 FLuc: 10µM*; RORgamma inh: inconclusive

How did CCOc1ccc(NC(=O)c2cc(SC)ccc2Cl)cc1 do in these assays?
TDP1 inh: -3%; DT40 TDP1 no CPT: 16µM*; DT40 TDP1 CPT: 18µM*; Gal4-VP16 FLuc: 26%; RORgamma inh: inconclusive

What do the screens show for `COc1ccc(N=C2C(=Nc3ccc(OC)cc3)N(c3ccc(OC)cc3)C(=S)N2c2ccccc2)cc1`?
TDP1 inh: 11%; DT40 TDP1 no CPT: 18µM*; DT40 TDP1 CPT: 21µM*; Gal4-VP16 FLuc: 23%; RORgamma inh: 14%

How did COc1ccc(C2c3ccc4ccccc4c3Oc3ncn(CCN4CCOCC4)c(=N)c32)cc1 (stereo not given) do in these assays?
TDP1 inh: 7%; DT40 TDP1 no CPT: inconclusive; DT40 TDP1 CPT: 23µM*; Gal4-VP16 FLuc: inconclusive; RORgamma inh: -40%

Results for COc1cc(OC)cc(C(=O)Nc2cc(NC(=O)c3ccco3)ccc2OC)c1 ?
TDP1 inh: 2%; DT40 TDP1 no CPT: 18µM*; DT40 TDP1 CPT: 23µM*; Gal4-VP16 FLuc: 2%; RORgamma inh: 10%

How did Cn1c(C(=O)N2CCCC2)cc2c(=O)n(C)c3ccccc3c21 do in these assays?
TDP1 inh: 3%; DT40 TDP1 no CPT: -25%; DT40 TDP1 CPT: -17%; Gal4-VP16 FLuc: 20%; RORgamma inh: -20%

How did Cc1ccccc1NC(=S)N1CCOCC1 do in these assays?
TDP1 inh: 0%; DT40 TDP1 no CPT: -2%; DT40 TDP1 CPT: 0%; Gal4-VP16 FLuc: -9%; RORgamma inh: -6%

Results for CCCc1nnc(NC(=O)Nc2ccc(OC)cc2)s1 ?
TDP1 inh: 5%; DT40 TDP1 no CPT: -22%; DT40 TDP1 CPT: -20%; Gal4-VP16 FLuc: inconclusive; RORgamma inh: 0%

Results for COc1cccc(C(=O)N(Cc2cc3cc(C)ccc3[nH]c2=O)CC2CCCO2)c1 (stereo not given) ?
TDP1 inh: -3%; DT40 TDP1 no CPT: -23%; DT40 TDP1 CPT: inconclusive; Gal4-VP16 FLuc: -18%; RORgamma inh: 25%

Results for CCn1c(SC(C)C(=O)NCC2CCCO2)nc2scc(-c3ccccc3)c2c1=O (stereo not given) ?
TDP1 inh: -5%; DT40 TDP1 no CPT: inconclusive; DT40 TDP1 CPT: 18µM*

Results for CCOC(=O)N1CCN(C(=O)c2cnn(-c3cccc(C)c3)c2-n2cccc2)CC1 ?
TDP1 inh: 5%; DT40 TDP1 no CPT: inconclusive; DT40 TDP1 CPT: inconclusive

What do the screens show for `Cc1nc(SCc2ccc(O)c([N+](=O)[O-])c2)c([N+](=O)[O-])[nH]1`?
TDP1 inh: 9%; DT40 TDP1 no CPT: 21µM*; DT40 TDP1 CPT: 21µM*; Gal4-VP16 FLuc: -12%; RORgamma inh: -17%

Results for O=c1oc2ccc(Cl)cc2cc1-c1nnc(Nc2cccc(C(F)(F)F)c2)s1 ?
TDP1 inh: 4%; DT40 TDP1 no CPT: 2.6µM*; DT40 TDP1 CPT: inconclusive; Gal4-VP16 FLuc: 1%; RORgamma inh: -9%

What do the screens show for `CC(C)C[C@H](NC(=O)CCn1nnc2ccccc2c1=O)C(=O)O`?
DT40 TDP1 no CPT: inconclusive; DT40 TDP1 CPT: inconclusive; Gal4-VP16 FLuc: -5%; RORgamma inh: 2%

What do the screens show for `CCN(CC)CC#CCC(C)(c1ccccc1)c1ccccc1`?
TDP1 inh: 6%; DT40 TDP1 no CPT: 16µM*; DT40 TDP1 CPT: inconclusive; Gal4-VP16 FLuc: 2%; RORgamma inh: -36%

Results for Cc1ccc(C(=O)N2CCC(Cc3ccccc3)CC2)cc1S(=O)(=O)N1CCOCC1 ?
TDP1 inh: 0%; DT40 TDP1 no CPT: 9.2µM*; DT40 TDP1 CPT: inconclusive

Results for COc1c(N2CCN(C(=S)NCc3ccccc3)C(C)C2)c(F)cc2c(=O)c(C(=O)O)cn(C3CC3)c12 (stereo not given) ?
TDP1 inh: inconclusive; DT40 TDP1 no CPT: 23µM*; DT40 TDP1 CPT: inconclusive; Gal4-VP16 FLuc: 5%; RORgamma inh: inconclusive

Results for CN(C(=O)CSc1ccncc1)C1CCCN(Cc2ccccc2F)C1 (stereo not given) ?
TDP1 inh: 2%; DT40 TDP1 no CPT: -17%; DT40 TDP1 CPT: -18%; Gal4-VP16 FLuc: 4%; RORgamma inh: 27%

Results for O=C(O)CN(c1ccc2c(c1)OCCO2)S(=O)(=O)c1ccccc1 ?
TDP1 inh: 0%; DT40 TDP1 no CPT: -15%; DT40 TDP1 CPT: 3%; Gal4-VP16 FLuc: 0%[0.365 µM]; RORgamma inh: inconclusive

Results for Cc1ccc(Oc2ccc(Cl)cc2NC(=O)c2ccc(F)cc2F)cc1 ?
TDP1 inh: -4%; DT40 TDP1 no CPT: -26%; DT40 TDP1 CPT: -5%; Gal4-VP16 FLuc: -5%; RORgamma inh: 42%

Results for O=C(/C=C/c1ccccc1)NC(=S)Nc1ccccc1 ?
DT40 TDP1 no CPT: inconclusive; DT40 TDP1 CPT: -21%; Gal4-VP16 FLuc: 2µM*; RORgamma inh: inconclusive

How did CC(=O)Nc1ccc(N2C(=O)CSC2c2ccccc2)cc1 (stereo not given) do in these assays?
DT40 TDP1 no CPT: 16%; DT40 TDP1 CPT: -4%; Gal4-VP16 FLuc: -3%; RORgamma inh: 1%

Results for CNC(=O)c1[nH]nc2c1CCc1cc(OC)ccc1-2 ?
DT40 TDP1 no CPT: inconclusive; DT40 TDP1 CPT: inconclusive; Gal4-VP16 FLuc: 6%; RORgamma inh: 4%

What do the screens show for `C[N+]1(CC2COC(c3ccccc3)(C3CCCCC3)O2)CCCCC1` (stereo not given)?
DT40 TDP1 no CPT: 6µM*; DT40 TDP1 CPT: -94%; Gal4-VP16 FLuc: -7%; RORgamma inh: 1%

How did CC1(CCc2ccc3c(c2)OCO3)NC(=O)c2ccccc2N1 (stereo not given) do in these assays?
TDP1 inh: 2%; DT40 TDP1 no CPT: inconclusive; DT40 TDP1 CPT: 23µM*; Gal4-VP16 FLuc: 0%; RORgamma inh: inconclusive

How did COCCNC(=O)C(=O)N/N=C/c1cccs1 do in these assays?
TDP1 inh: 4%; DT40 TDP1 no CPT: 2%; DT40 TDP1 CPT: 0%; Gal4-VP16 FLuc: 4%; RORgamma inh: 8%

What do the screens show for `COC(=O)c1cn[nH]c1NC(=S)Nc1ccc(Cl)c(Cl)c1`?
TDP1 inh: 2%; DT40 TDP1 no CPT: 25µM*; DT40 TDP1 CPT: inconclusive; Gal4-VP16 FLuc: inconclusive; RORgamma inh: inconclusive

Results for COC(=O)c1ccc(C)c(NS(=O)(=O)c2ccc(OC)c(OC)c2)c1 ?
TDP1 inh: 1%; DT40 TDP1 no CPT: inconclusive; DT40 TDP1 CPT: -24%; Gal4-VP16 FLuc: 2%; RORgamma inh: 9%

Results for Cc1ccc(NC(=O)Cc2ccccc2)c(C)c1 ?
TDP1 inh: 0%; Gal4-VP16 FLuc: -16%[10 µM]; RORgamma inh: 10%

High-throughput results deposited in PubChem BioAssay by National Center for Advancing Translational Sciences (NCATS).
